HCMV antiviral: blocks human cytomegalovirus replication. 4.5% of 410,000 active. HFF cells, HCMV-luciferase reporter, 72 h; active compounds read low. activity change, negative = inhibition, % at 57.5 µM. AID 1259415; in the data active means activity change below about -60%; inconclusive means no clear call, values can overlap the other calls; inactive means above about -39%
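Two-dose cell screen: HFF monolayers treated with compounds and infected with luciferase-expressing HCMV at 1 PFU/cell, 72 h at 37C, then lysed for luciferase measurement.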
MARV entry inh: Marburg virus entry inhibition. Marburg virus pseudotyped entry inhibition, cell reporter. Potency, µM (highest dose often 37.8 µM), for the others: at the top dose activity change, negative = inhibition, usual class: inhibitors. 1.8% of 300,000 active. AID 540276; calls by dose curve; tested in HEK293 cells; further: potency means the concentration at half of the fitted maximal effect
HCV inhibitor: inhibitors of hepatitis C virus infection | Huh7.5.1 HCVcc-Cre infection, luciferase reporter, 44 h | Potency, µM (top dose mostly 41.8 µM), without a hit: top-dose activity change, negative = inhibition, most hits filed as inhibitors | 3.4% of 340,000 active | AID 651820; active means well fitted inhibition curve with a large enough effect; inconclusive means small, poorly fitted or top-dose-only effect, or another doubt; inactive means no such curve, though single readings can be large or run the other way; further: potency means the concentration at half of the fitted maximal effect
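1,000 cells/well; 4 h culture; + compound; + HCVcc-Cre (~0.5 moi); 44 h; luciferase substrate, RT 15 min; read 15 sec.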
VACV Venus inh: inhibitors of vaccinia virus (Venus reporter); Vaccinia virus Venus reporter expression, fluorescence; Potency, µM (top dose mostly 36.5 µM), inactives show at the highest dose activity change, negative = inhibition, actives largely listed as inhibitors; 0.46% of 330,000 active; AID 720580; calls by dose curve; tested in A549 cells; further: potency means the concentration at half of the fitted maximal effect; nearly all actives have a fitted effect of over 30% in size
Vaccinia mCherry: vaccinia inhibition (mCherry reporter); Vaccinia virus mCherry reporter infection, fluorescence; Potency, µM (titrated, usually from 36.5 µM), for inactives: at the highest dose activity change, negative = inhibition, hits mostly inhibitors; 0.63% of 310,000 active; AID 720579; calls by dose curve; tested in A549 cells; further: potency means the concentration at half of the fitted maximal effect; nearly all actives have a fitted effect of over 35% in size
Lassa entry inh: inhibitors of Lassa virus binding or cell entry. Potency, µM (top dose mostly 37.9 µM), for the others: at the top dose activity change, negative = inhibition, most hits filed as inhibitors. 1.2% of 300,000 active. Lassa virus pseudotype entry inhibition, cell reporter; calls by dose curve; tested in HEK293 cells; further: potency means the concentration at half of the fitted maximal effect; nearly all actives have a fitted effect of over 50% in size
Active calls of the source: *; [ ] = remark or other dose. In the library only some 7.8% were active in any assay of this set; here they are far more common. On the % scale 0 is the no-effect control and ±100 the full control effect.

Screening Cc1cccc(N2CCN(C(=O)C3CC(=O)N(c4ccc5c(c4)OCCO5)C3)CC2C)c1 (centres undefined) returned HCMV antiviral -23.3 and HCV inhibitor 11.2µM*.
CC(C)Oc1cccnc1N(C)C1CCN(Cc2ccccc2)CC1 was read as HCMV antiviral -10.9, MARV entry inh 1.78µM*, HCV inhibitor -18.0%, VACV Venus inh -9.0%, Vaccinia mCherry inactive and Lassa entry inh -9.1%.
CCOC(=O)Nc1ccc(N2CCOCC2)c(S(=O)(=O)Nc2ccc(Cl)cc2)c1 was read as HCMV antiviral 27.6, MARV entry inh 10µM*, HCV inhibitor inconclusive, VACV Venus inh -6.4%, Vaccinia mCherry -28.3% and Lassa entry inh inconclusive.
Cc1cc(NC(=O)CSc2ccc(F)cc2)no1 was read as HCMV antiviral inconclusive and HCV inhibitor -8.3%.
Cc1ccccc1OCC(=O)NCC(=O)OCC(=O)c1ccc2c(c1)CCCC2 was read as VACV Venus inh -2.9% and Vaccinia mCherry 10.7%.
`COc1ccc(NC(=O)c2cc(-c3ccccc3O)no2)cc1` gave HCMV antiviral 17.9, VACV Venus inh -7.7%, Vaccinia mCherry -1.8% and Lassa entry inh inconclusive.
`CC1CCc2c(sc3ncnc(NCCCOC(C)C)c23)C1` (centres undefined) gave HCMV antiviral -36.9, MARV entry inh inconclusive, HCV inhibitor 10µM*, VACV Venus inh -27.9%, Vaccinia mCherry -7.4% and Lassa entry inh -11.3%.
Screening Cc1ccccc1-n1c(SCC(=O)Nc2ccccc2Cl)nc2n[nH]c(C)c2c1=N returned HCMV antiviral -21.8 and HCV inhibitor inconclusive.
For N=C1S/C(=C\c2cccc3ccccc23)C(=O)N1c1ccc(F)cc1 the results were HCMV antiviral -71.3*, MARV entry inh inconclusive, HCV inhibitor inconclusive, VACV Venus inh -12.9%, Vaccinia mCherry -19.1% and Lassa entry inh 8.91µM*.
Screening COc1ccccc1N(CC(=O)NCCSCc1ccccc1)S(=O)(=O)c1ccccc1 returned HCMV antiviral -73.2*, VACV Venus inh inconclusive and Vaccinia mCherry -6.3%.
`Cc1cc(F)ccc1Nc1nc2ccccc2n2nnnc12` gave HCMV antiviral -3.8, MARV entry inh 8.0%[46.1 µM], VACV Venus inh -22.6%, Vaccinia mCherry -26.5% and Lassa entry inh -2.1%[46.1 µM].
Cc1oc(-c2ccccc2Cl)nc1Cn1cccc1C1=NC(c2ccccc2)CO1 (centres undefined) was read as HCMV antiviral inconclusive, MARV entry inh inconclusive, HCV inhibitor 11.2µM*, VACV Venus inh -12.0%, Vaccinia mCherry -28.3% and Lassa entry inh 7.3µM*.
`C=CCn1c(C2CCCCC2)n[nH]c1=S` gave HCMV antiviral -96.8*, MARV entry inh 4.4%, HCV inhibitor -15.0%, VACV Venus inh -1.1%, Vaccinia mCherry inactive and Lassa entry inh -1.6%.
`N#CC(=C1C=CC(=NO)C(Cl)=C1)c1ccccc1` gave HCMV antiviral -98.1*, VACV Venus inh -10.3% and Vaccinia mCherry 1.1%.
For O=S(=O)(c1ccccc1F)N1CCN(c2nc(-c3cccs3)nc3ccccc23)CC1 the results were VACV Venus inh -18.1% and Vaccinia mCherry -5.7%.
COCCn1c(C)cc(/C=C2/NC(=O)N(c3cccc(Cl)c3)C2=O)c1C was read as HCMV antiviral -66.3*, HCV inhibitor inconclusive, VACV Venus inh inconclusive and Vaccinia mCherry inconclusive.
Screening CCOC(=O)c1c(C)[nH]c(CCC(=O)NCc2ccc(CC)cc2)c1C returned HCMV antiviral -23.7, VACV Venus inh -14.4%, Vaccinia mCherry -8.2% and Lassa entry inh -27.4%[46.1 µM].
CC(C)Oc1cccc(C(=O)NC(=S)N2CCN(c3ccc(C(F)(F)F)cc3[N+](=O)[O-])CC2)c1 was read as HCMV antiviral -21.5, MARV entry inh inconclusive, HCV inhibitor inconclusive, VACV Venus inh -36.0% and Lassa entry inh inconclusive.
`COc1ccc2cc(CNc3ccc(C)cc3)c(=O)n(CC(=O)Nc3cccc(Cl)c3C)c2c1` gave HCMV antiviral 8.4, VACV Venus inh 4.0%, Vaccinia mCherry -4.7% and Lassa entry inh -15.5%[46.1 µM].
For CCOC(=O)c1sc(NC(=O)CSc2nnc(Cc3ccccc3)o2)c(C(=O)OCC)c1C the results were HCMV antiviral 0.5, MARV entry inh inconclusive, HCV inhibitor 6.31µM* and Lassa entry inh -18.7%.
For CC(C)c1ccc(N(C(=O)c2snc(C(N)=O)c2N)C(C(=O)NCC2CCCO2)c2ccc(N(C)C)cc2)cc1 (centres undefined) the results were HCMV antiviral -85.8*, MARV entry inh inconclusive, HCV inhibitor inconclusive, VACV Venus inh inconclusive, Vaccinia mCherry inconclusive and Lassa entry inh inconclusive.
For CCOCCCn1c(C)nc2c(c1=O)c1nc3ccccc3nc1n2CCC1=CCCCC1 the results were HCMV antiviral inconclusive, MARV entry inh 10µM*, HCV inhibitor -1.9%, VACV Venus inh -10.2% and Lassa entry inh inconclusive.
For CCOC(=O)N1C(=O)C[C@](Sc2ccc(OC)cc2)(c2nc(C)no2)[C@H]1c1ccc(OC)cc1 the results were HCMV antiviral -21.8.
Screening CCc1ccccc1NC(=O)N1CCOc2ccccc21 returned HCMV antiviral -8.5, VACV Venus inh -7.5%, Vaccinia mCherry -13.7% and Lassa entry inh 1.1%[46.1 µM].
`COCCn1c(SCC(=O)Nc2cc(C)on2)nc2ccccc2c1=O` gave HCMV antiviral -9.5 and HCV inhibitor 19.4%.
CCOC(=O)c1c(-c2ccccc2)csc1NC(=O)CSc1ccccc1 was read as HCMV antiviral -3.6, MARV entry inh inconclusive, HCV inhibitor -16.1%, VACV Venus inh -0.4%, Vaccinia mCherry -10.8% and Lassa entry inh inconclusive.
For COc1cccc(N2CC(NC(=O)COc3ccccc3F)CC2=O)c1 (centres undefined) the results were HCMV antiviral -36.2, VACV Venus inh -1.7%[7.34 µM], Vaccinia mCherry -9.2%[7.34 µM] and Lassa entry inh 0.0%[46.1 µM].
`O=c1oc2ccccc2c2c1nnn2CCO` gave HCMV antiviral -63.4*, MARV entry inh 17.5%[46.1 µM], HCV inhibitor 20.2%, VACV Venus inh -12.6%, Vaccinia mCherry -21.2% and Lassa entry inh 9.5%.
For O=C(N/N=C/c1cccs1)C1COc2ccccc2O1 (centres undefined) the results were HCMV antiviral -10.4, MARV entry inh -19.1%, HCV inhibitor -1.3%, VACV Venus inh -28.1%, Vaccinia mCherry -16.3% and Lassa entry inh inconclusive.
Screening COC(=O)c1ccccc1NC(=O)C1=CC(c2ccc3c(c2)OCO3)=NS(=O)(=O)N1C returned HCMV antiviral 17.6, MARV entry inh -0.8%[46.1 µM], VACV Venus inh -0.2%, Vaccinia mCherry -10.7% and Lassa entry inh 0.0%[46.1 µM].
Screening CCN(CC(=O)Nc1cc(Cl)ccc1C)C(=O)C1CCN(c2ncnc3sc(C)c(C)c23)CC1 returned HCMV antiviral 0.0, VACV Venus inh inconclusive and Vaccinia mCherry 11.2µM*.

Screening data as filed in PubChem.
